Laboratory results: PubChem BioAssay
The source made the active and inactive calls.

Tests used:
[1] = optical density shifts of acrAB sulA E. coli – strain DRC41, OD650, 48 h, E. coli filamentation inducer project, primary screen (AID 1152); details: higher = more signal, called active from +8 up or from −8 down;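 further: E. coli MC1000 strain DRC41 lacking acrAB efflux pump and sulA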
[2] = probe aLefty1 binding on compound microarray – biochemical, small-molecule microarray, 635/667 nm fluorescence, primary screen (AID 1153); details: higher = more signal;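 further: score merges spot fluorescence with signal-to-noise ratio from the scanned slide images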
[3] = plasmodial surface anion channel blockers, osmotic lysis – cell-based, P. falciparum Indochina, OD700, 1 h, primary screen (AID 1154); details: P. falciparum Indochina infected RBC osmotic lysis, higher = more signal, called active from +8 up or from −8 down
[4] = plasmodial surface anion channel blockers, osmotic lysis – cell-based, P. falciparum Indochina, OD700, 2 h, primary screen (AID 1155);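 further: lysis reports solute entry through the parasite surface anion channel PSAC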; details: P. falciparum Indochina infected erythrocytes, higher = more signal, called active from +8 up or from −8 down
[5] = changes in parasitized red cell lysis, either direction – P. falciparum Indochina, OD700, 3 h, PSAC antagonist project, primary screen (AID 1156); details: P. falciparum-infected erythrocytes, osmotic lysis, higher = more signal, called active from +8 up or from −8 down
[6] = plasmodial surface anion channel blockers, osmotic lysis – cell-based, P. falciparum Indochina, OD700, 18 h, primary screen (AID 1157); details: P. falciparum Indochina infected erythrocytes, osmotic lysis OD700, 18 h; higher = more signal, called active from +8 up or from −8 down
[7] = S6 kinase pathway phospho-S6 level changes – cell-based, A549, cytoblot, luminescence, serum-stimulated, primary screen (AID 1158); details: 5 h, higher = more signal;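 further: serum-stimulated A549 lung adenocarcinoma cells; signal is phosphorylated S6 detected by cytoblot immunostaining with HRP secondary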
[8] = target: NADPH oxidase 2 (Homo sapiens) (UniProt P04839); experiment: compounds shifting NOX2 Amplex Red fluorescence – cell-based, HEK293-NOX2, PMA-stimulated, NOX inhibitor project, primary screen (AID 1159); details: 45 min, higher = more signal, called active from +8 up or from −8 down; further: test concentration not given here
[9] = target: NADPH oxidase 4 (Homo sapiens) (UniProt Q9NPH5); experiment: compounds shifting NOX4 Amplex Red fluorescence – cell-based, HEK293-NOX4, tetracycline-induced, NOX inhibitor project, primary screen (AID 1160); details: HEK293-NOX4, Amplex Red H2O2 fluorescence, 45 min; higher = more signal, called active from +8 up or from −8 down
[10] = target: NADPH oxidase 5 (Homo sapiens) (UniProt Q96PH1); experiment: compounds shifting NOX5 Amplex Red fluorescence – cell-based, HEK293-NOX5, NOX inhibitor project, primary screen (AID 1161); details: HEK293-NOX5, ionomycin, 45 min, higher = more signal
[11] = compound effects on lung adenocarcinoma cell viability – A549, calcein-AM fluorescence, 48 h, basal, profiling panel (AID 1162); details: higher = more signal; further: test concentration not given here
[12] = compound effects on differentiated 3T3-L1 adipocyte viability – cell-based, 3T3-L1 adipocytes, calcein-AM fluorescence, 48 h, basal, profiling panel (AID 1163); details: 3T3-L1 adipocytes viability, higher = more signal; further: test concentration not given here
[13] = compound effects on hepatocellular carcinoma cell viability – HepG2, calcein-AM fluorescence, 48 h, basal, profiling panel (AID 1164); details: higher = more signal; further: test concentration not given here
[14] = compound effects on multiple myeloma cell viability – MM1S, calcein-AM fluorescence, 48 h, basal, profiling panel (AID 1165); details: higher = more signal;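 further: viability of MM1S multiple myeloma cells under basal unstimulated conditions; test concentration not given here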
[15] = calcein-AM signal in unstimulated myeloma cells – cell-based, calcein-AM fluorescence, 48 h, PK04 Diversity Set, profiling panel (AID 1166); details: RPMI8226 myeloma viability, higher = more signal;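 further: cells grown under basal conditions without added stimulus; test concentration not given here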
[16] = JC-1 mitochondrial signal, unstimulated HepG2 cells – cell-based, JC-1 fluorescence, 24 h, 100 nL compound, profiling panel (AID 1167); details: HepG2 mitochondrial potential, higher = more signal; further: test concentration not given here
[17] = JC-1 mitochondrial signal, unstimulated adipocytes – cell-based, JC-1 fluorescence, 3T3-L1 adipocytes, 24 h, 100 nL compound, profiling panel (AID 1168); details: JC-1 mitochondrial fluorescence, higher = more signal, called active from +8 up or from −8 down; further: test concentration not given here
[18] = JC-1 mitochondrial signal, unstimulated myeloma cells – cell-based, JC-1 fluorescence, RPMI8226, 24 h, 100 nL compound, profiling panel (AID 1169); details: JC-1 mitochondrial potential fluorescence, higher = more signal; further: test concentration not given here
[19] = JC-1 mitochondrial signal, unstimulated MM1S myeloma – cell-based, JC-1 fluorescence, 24 h, 100 nL compound, profiling panel (AID 1170); details: MM1S mitochondrial potential, higher = more signal; further: test concentration not given here
[20] = resazurin metabolic signal in A549 cells – cell-based, resazurin fluorescence, 24 h, PK04 Diversity Set, profiling panel (AID 1171); details: A549 viability, higher = more signal, called active from +8 up or from −8 down; further: test concentration not given here

Chain of NADPH oxidase 4 (Homo sapiens) (Q9NPH5 whole entry, looked up): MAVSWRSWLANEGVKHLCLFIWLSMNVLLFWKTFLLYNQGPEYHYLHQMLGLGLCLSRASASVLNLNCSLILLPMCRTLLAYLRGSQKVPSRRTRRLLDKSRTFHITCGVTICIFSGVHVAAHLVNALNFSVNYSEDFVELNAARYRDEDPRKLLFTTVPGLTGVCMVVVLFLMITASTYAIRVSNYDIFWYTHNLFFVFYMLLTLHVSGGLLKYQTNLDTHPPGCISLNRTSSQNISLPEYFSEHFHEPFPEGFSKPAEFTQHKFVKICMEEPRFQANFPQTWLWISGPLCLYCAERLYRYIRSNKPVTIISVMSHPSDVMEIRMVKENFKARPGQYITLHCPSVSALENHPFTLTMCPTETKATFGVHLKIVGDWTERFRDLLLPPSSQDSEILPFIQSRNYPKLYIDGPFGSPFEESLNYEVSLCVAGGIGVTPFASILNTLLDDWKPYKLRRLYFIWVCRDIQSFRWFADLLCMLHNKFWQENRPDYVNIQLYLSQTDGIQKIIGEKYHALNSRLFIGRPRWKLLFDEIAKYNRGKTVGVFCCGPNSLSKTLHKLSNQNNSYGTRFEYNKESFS
Chain of NADPH oxidase 5 (Homo sapiens) (Q96PH1 whole entry, looked up): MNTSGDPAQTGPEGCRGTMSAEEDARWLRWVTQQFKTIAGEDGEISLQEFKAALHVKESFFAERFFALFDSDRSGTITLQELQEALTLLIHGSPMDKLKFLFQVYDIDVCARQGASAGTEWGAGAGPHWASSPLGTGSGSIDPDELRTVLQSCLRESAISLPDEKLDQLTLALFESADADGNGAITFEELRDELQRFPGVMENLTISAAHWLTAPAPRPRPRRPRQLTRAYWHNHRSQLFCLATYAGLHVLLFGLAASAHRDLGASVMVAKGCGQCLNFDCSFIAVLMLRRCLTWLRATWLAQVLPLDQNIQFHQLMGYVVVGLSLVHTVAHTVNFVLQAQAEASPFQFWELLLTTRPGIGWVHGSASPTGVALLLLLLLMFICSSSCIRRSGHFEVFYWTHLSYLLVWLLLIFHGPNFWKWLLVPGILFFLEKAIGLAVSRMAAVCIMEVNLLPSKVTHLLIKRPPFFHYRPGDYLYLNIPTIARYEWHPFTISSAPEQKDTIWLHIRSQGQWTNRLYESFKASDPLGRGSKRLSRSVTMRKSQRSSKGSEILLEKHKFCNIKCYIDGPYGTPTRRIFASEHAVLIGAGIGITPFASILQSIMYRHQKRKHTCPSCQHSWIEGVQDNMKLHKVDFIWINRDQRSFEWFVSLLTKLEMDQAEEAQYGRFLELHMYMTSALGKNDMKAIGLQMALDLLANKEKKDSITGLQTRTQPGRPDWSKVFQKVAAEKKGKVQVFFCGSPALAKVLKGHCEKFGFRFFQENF
Chain of NADPH oxidase 2 (Homo sapiens) (P04839 whole entry, looked up): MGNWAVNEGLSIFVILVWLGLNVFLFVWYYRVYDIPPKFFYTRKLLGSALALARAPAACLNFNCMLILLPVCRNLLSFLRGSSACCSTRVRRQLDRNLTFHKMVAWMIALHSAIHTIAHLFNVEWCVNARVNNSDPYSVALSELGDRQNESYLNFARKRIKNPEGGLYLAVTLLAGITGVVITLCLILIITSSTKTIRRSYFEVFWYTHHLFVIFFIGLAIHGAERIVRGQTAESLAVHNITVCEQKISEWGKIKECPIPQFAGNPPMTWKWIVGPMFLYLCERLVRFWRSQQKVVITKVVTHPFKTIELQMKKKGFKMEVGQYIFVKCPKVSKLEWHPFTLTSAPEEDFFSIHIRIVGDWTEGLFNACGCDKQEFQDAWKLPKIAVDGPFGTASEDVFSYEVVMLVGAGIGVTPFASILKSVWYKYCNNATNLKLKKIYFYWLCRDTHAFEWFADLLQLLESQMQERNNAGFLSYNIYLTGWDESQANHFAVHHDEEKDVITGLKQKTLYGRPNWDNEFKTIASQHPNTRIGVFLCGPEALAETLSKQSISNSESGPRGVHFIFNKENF

Cc1cc(C)c(C(O)C2C=CC3C(=O)N(c4ccccc4)C(=O)C3N2Nc2ccc(C#N)cc2)c(C)c1 (stereo not given)
z-score [1]: -0.197 (inactive) | composite z-score [2]: 0.938 | z-score [3]: 7.4 (inactive) | z-score [4]: 1.27 (inactive) | z-score [5]: 0.742 (inactive) | z-score [6]: 1.27 (inactive) | z-score [7]: -0.649 | z-score [8]: 0.0492 (inactive) | z-score [9]: -2.68 (inactive) | z-score [10]: -2.1 | z-score [11]: 0.0841 | z-score [12]: -1.06 | z-score [13]: 1.33 | z-score [14]: -0.448 | z-score [15]: -0.127 | z-score [16]: -1.71 | z-score [17]: -1.51 (inactive) | z-score [18]: 0.211 | z-score [19]: -0.308 | z-score [20]: 0.0763 (inactive)

COC(=O)[C@@]1(Cc2ccc(OC)cc2)[C@H]2c3cc(C(=O)N4CCCC4)n(Cc4ccccn4)c3C[C@H]2CN1C(=O)c1ccccc1
z-score [1]: -0.824 (inactive) | composite z-score [2]: 0.595 | z-score [3]: 3.64 (inactive) | z-score [4]: 0.537 (inactive) | z-score [5]: 1.1 (inactive) | z-score [6]: 0.814 (inactive) | z-score [7]: -0.569 | z-score [8]: 0.29 (inactive) | z-score [9]: -1 (inactive) | z-score [10]: -3.2 | z-score [11]: -0.87 | z-score [12]: 0.588 | z-score [13]: -0.379 | z-score [14]: -1.9 | z-score [15]: -0.676 | z-score [16]: 1.85 | z-score [17]: -0.85 (inactive) | z-score [18]: 0.556 | z-score [19]: 0.208 | z-score [20]: -0.823 (inactive)

CC(C)Cc1ccc(CN2CC[C@@H](NS(=O)(=O)c3ccccc3)C2)cc1
z-score [1]: -19.2 (active) | composite z-score [2]: -0.198 | z-score [3]: 2.49 (inactive) | z-score [4]: 0.408 (inactive) | z-score [5]: 0.306 (inactive) | z-score [6]: 0.574 (inactive) | z-score [7]: 0.709 | z-score [8]: 0.312 (inactive) | z-score [9]: -0.907 (inactive) | z-score [10]: -3.68 | z-score [11]: -0.977 | z-score [12]: -0.568 | z-score [13]: -1.63 | z-score [14]: -3.18 | z-score [15]: -3.72 | z-score [16]: -1.13 | z-score [17]: 0.787 (inactive) | z-score [18]: -0.414 | z-score [19]: -2.29 | z-score [20]: -0.235 (inactive)

CC(C)NC(=O)[C@@]1(Cc2ccccc2I)c2ccccc2C(=O)N(Cc2ccccc2)[C@H]1c1ccc(CO)cc1
z-score [1]: -0.668 (inactive) | composite z-score [2]: 0.018 | z-score [3]: 4 (inactive) | z-score [4]: 0.644 (inactive) | z-score [5]: 1.19 (inactive) | z-score [6]: 0.374 (inactive) | z-score [7]: -0.0212 | z-score [8]: 1.32 (inactive) | z-score [9]: 1.07 (inactive) | z-score [10]: 0.909 | z-score [11]: -0.547 | z-score [12]: -0.405 | z-score [13]: -0.513 | z-score [14]: 0.525 | z-score [15]: -0.651 | z-score [16]: 0.798 | z-score [17]: -1.19 (inactive) | z-score [18]: -0.638 | z-score [19]: -0.715 | z-score [20]: 1.29 (inactive)

C=CCN1C(=O)[C@]2(O[C@H](CCO)[C@@H]([Si](C)(C)c3ccc(OC)cc3)[C@@H]2C)c2cc(NC(=O)[C@H](C)O)ccc21
z-score [1]: -0.589 (inactive) | composite z-score [2]: 0.174 | z-score [3]: 9.01 (active) | z-score [4]: 2.65 (inactive) | z-score [5]: -0.212 (inactive) | z-score [6]: 1.43 (inactive) | z-score [7]: 1.23 | z-score [8]: 0.911 (inactive) | z-score [9]: 1.26 (inactive) | z-score [10]: 0.375 | z-score [11]: -1.18 | z-score [12]: 0.449 | z-score [13]: -1.92 | z-score [14]: -2.85 | z-score [15]: -4.33 | z-score [16]: -1.55 | z-score [17]: -0.612 (inactive) | z-score [18]: -1.03 | z-score [19]: -0.061 | z-score [20]: -0.848 (inactive)

CCOC(=O)C1=CCC(c2ccc(C#N)cc2)N(S(=O)(=O)c2ccc(C)cc2)C1 (stereo not given)
z-score [1]: 0.26 (inactive) | composite z-score [2]: 0.262 | z-score [3]: 5.29 (inactive) | z-score [4]: 1.12 (inactive) | z-score [5]: 0.632 (inactive) | z-score [6]: 0.557 (inactive) | z-score [7]: -0.118 | z-score [8]: 0.292 (inactive) | z-score [9]: 0.62 (inactive) | z-score [10]: -0.303 | z-score [11]: -1.14 | z-score [12]: -0.68 | z-score [13]: 0.109 | z-score [14]: -0.548 | z-score [15]: -0.741 | z-score [16]: -0.259 | z-score [17]: 0.345 (inactive) | z-score [18]: -0.516 | z-score [19]: -1.71 | z-score [20]: -0.343 (inactive)

CCCCC=C[C@@H](NC(=O)c1ccco1)c1ccccc1
z-score [1]: -1.24 (inactive) | composite z-score [2]: 0.0701 | z-score [3]: 1.02 (inactive) | z-score [4]: 0.941 (inactive) | z-score [5]: -0.279 (inactive) | z-score [6]: 0.813 (inactive) | z-score [7]: 0.782 | z-score [8]: -0.226 (inactive) | z-score [9]: 0.76 (inactive) | z-score [10]: 1.01 | z-score [11]: -1.08 | z-score [12]: -0.872 | z-score [13]: 0.264 | z-score [14]: -0.499 | z-score [15]: -1.16 | z-score [16]: 0.989 | z-score [17]: 0.0899 (inactive) | z-score [18]: 0.112 | z-score [19]: -1.05 | z-score [20]: 0.335 (inactive)

O=C1N(CCS(=O)(=O)c2ccccc2)Cc2ccccc2C[C@]12N=C(c1ccc(OCCCO)cc1)O[C@@H]2c1ccccc1
z-score [1]: 0.697 (inactive) | composite z-score [2]: 1.66 | z-score [3]: 22.2 (active) | z-score [4]: 8.54 (active) | z-score [5]: 0.443 (inactive) | z-score [6]: 0.427 (inactive) | z-score [7]: 2.67 | z-score [8]: -0.282 (inactive) | z-score [9]: 1 (inactive) | z-score [10]: -0.517 | z-score [11]: 1.82 | z-score [12]: 1.36 | z-score [13]: 1.17 | z-score [14]: 0.835 | z-score [15]: -0.962 | z-score [16]: -0.589 | z-score [17]: 0.603 (inactive) | z-score [18]: -1.08 | z-score [19]: 0.309 | z-score [20]: -3.17 (inactive)

CC(C)C[C@@H]1NC(=O)[C@H]2C[C@@H](C(=O)NCCCCCCNC(=O)CS)[C@@H](c3cccc(OCCO)c3)N2C1=O
z-score [1]: 1.03 (inactive) | composite z-score [2]: -0.0523 | z-score [3]: 3.77 (inactive) | z-score [4]: 0.194 (inactive) | z-score [5]: 2.83 (inactive) | z-score [6]: -0.042 (inactive) | z-score [7]: -0.0016 | z-score [8]: 1.14 (inactive) | z-score [9]: 0.665 (inactive) | z-score [10]: -0.112 | z-score [11]: 0.0674 | z-score [12]: 0.466 | z-score [13]: 0.696 | z-score [14]: 0.118 | z-score [15]: -0.0467 | z-score [16]: -0.569 | z-score [17]: 0.844 (inactive) | z-score [18]: -0.404 | z-score [19]: -0.343 | z-score [20]: 0.0056 (inactive)
